Screens: PubChem BioAssay, National Center for Advancing Translational Sciences (NCATS)
Hits are enriched below; roughly 9.4% of the tested compounds scored in any of these assays.
SMN2 splice enh – SMN2 splice variant enhancement; HEK293 SMN2-luciferase splicing reporter, luminescence, 30-36 h; 2.8% of 210,000 active; Potency, µM (doses to about 46.1 µM), actives largely listed as activators; AID 1458; further: nearly all actives have a fitted effect of over 55% in size
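HEK293 cells carry an SMN2 minigene-luciferase reporter in which exon 7 inclusion puts luciferase in frame. Cells were seeded at 2000 cells/well, attached for 10-12 hours, then exposed to compounds for 30-36 hours at 37C before ONE-Glo luminescence.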
Rab9 promoter act – activates the Rab9 promoter. 2.8% of 320,000 active. Potency, µM (titrated, usually from 9.22 µM), actives largely listed as activators. Huh7 Rab9 promoter-luciferase reporter, luminescence, 24 h; further: nearly all actives have a fitted effect of over 60% in size
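Steps: seed 1500 Huh7 Rab9-luc cells per well, rest 2 h at 37 °C; add compound in DMSO; incubate 24 h; add luciferase reagent, 10 min ambient; read luminescence.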
NPC1 prom act – NPC1 promoter activation. Huh7 NPC1 promoter luciferase reporter, 24 h. Potency, µM (titrated, usually from 9.22 µM), hits mostly activators. 2.4% of 320,000 active; further: nearly all actives have a fitted effect of over 60% in size
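Stable NPC1-promoter luciferase Huh7 line; cpd (DMSO) 24 h, 37 °C, 5% CO2; Amplite luciferase reagent 10 min RT; luminescence readout. qHTS format.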
ELG1 repair inh – inhibitors of ELG1-dependent DNA repair in HEK293T cells; HEK293T ELG1-luciferase reporter, luminescence, 16 h; DNA damage induced by 5-fluorouridine; Potency, µM (series often up to 46.1 µM), usual class: inhibitors; 2.3% of 330,000 active; AID 504467; further: nearly all actives have a fitted effect of over 55% in size
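Luminescence from the luciferase reporter, measured 30 min after ONE-Glo reagent at room temperature, was the read-out. Beforehand, 2,000 cells per well were exposed for 16 hr at 37 °C to 5-fluorouridine together with compound or vehicle.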
FLuc modulator – firefly luciferase modulation, counter-screen for miR-21 project; purified FLuc, Km substrates, luminescence inhibition; Potency, µM (titrated, usually from 57.5 µM), usual class: inhibitors; 6.9% of 360,000 active; AID 588342; further: nearly all actives have a fitted effect of over 55% in size
Target sequence (P08659 whole entry, looked up): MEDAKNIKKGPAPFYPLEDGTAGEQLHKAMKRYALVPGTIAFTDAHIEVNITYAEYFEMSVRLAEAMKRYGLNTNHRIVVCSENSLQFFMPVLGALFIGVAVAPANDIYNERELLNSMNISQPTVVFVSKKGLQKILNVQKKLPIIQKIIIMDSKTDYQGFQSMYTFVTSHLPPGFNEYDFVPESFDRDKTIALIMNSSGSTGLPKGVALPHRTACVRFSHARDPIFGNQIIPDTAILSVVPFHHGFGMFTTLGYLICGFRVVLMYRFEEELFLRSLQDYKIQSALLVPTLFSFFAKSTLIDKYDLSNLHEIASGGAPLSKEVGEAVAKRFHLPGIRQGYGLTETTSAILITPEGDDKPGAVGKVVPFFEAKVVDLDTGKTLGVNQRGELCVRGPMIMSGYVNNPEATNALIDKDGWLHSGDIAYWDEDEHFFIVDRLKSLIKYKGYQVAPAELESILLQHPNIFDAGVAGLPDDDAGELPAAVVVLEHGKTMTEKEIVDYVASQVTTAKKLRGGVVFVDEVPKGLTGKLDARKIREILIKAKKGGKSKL
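Purified P. pyralis luciferase, 10 nM final, with Km-level 10 uM D-luciferin and 10 uM ATP in 50 mM Tris acetate pH 7.5, 10 mM Mg acetate, 0.01% Tween-20, 0.05% BSA; 6-point qHTS titration about 60 µM downward; luminescence read.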
ELG1 genotox – genotoxicity induction in ELG1-luciferase HEK293T cells; HEK293T ELG1-luciferase reporter, luminescence, 16 h; Potency, µM (highest dose often 46 µM), usual class: activators; 1.3% of 330,000 active; further: nearly all actives have a fitted effect of over 60% in size
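After overnight (16 hr) compound treatment at 37 °C, ELG1-luciferase HEK293T cells were lysed with ONE-Glo; luminescence quantified 30 min later at room temperature.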
Numbers stand for hits; n = inactive; u = inconclusive; x = no result shown; [ ] = another dose, or the depositor's remark. The call rests on the fitted dose curve; in most records, active means well fitted curve in the direction sought with a large enough effect; inconclusive means small, poorly fitted or top-dose-only effect, or another doubt; inactive means no such curve, though single readings can be large; an effect the other way counts as inactive or inconclusive.

SMILES | SMN2 splice enh | Rab9 promoter act | NPC1 prom act | ELG1 repair inh | FLuc modulator | ELG1 genotox
c1ccc(COc2ccc(OCCCN3CCCCC3)cc2)cc1 | u | 3.16µM | u | u | 13.5µM | 7.94µM
COc1cccc(C(=O)Nc2cc3c(cc2C(C)=O)OCCO3)c1 | n | n | n | u | 5.4µM | n
O=C(NC1=NCCS1)c1cc(-c2cccnc2)nc2ccccc12 | n | n | n | u | u | n
COc1cccc(NC(=O)Cn2c(=O)n(-c3cccc(OC)c3)c(=O)c3sc4ccccc4c32)c1 | n | x | x | x | n | x
Cc1c(NC(=O)Nc2ccc(Br)cc2F)sc2nc3n(c(=O)c12)CCC(C)CC3 (stereo not drawn) | n | x | x | x | n | x
COCCNc1ncnc2c1[nH]c1ccccc12 | x | n | n | 14.6µM | n | n
Cc1nc(Nc2nc3ccccc3o2)nc2c1CCC2 | 2µM | u | u | u | 1.7µM | u
CCOC(=O)N1CCN(C(=O)CNC(=O)c2nn(-c3ccc(OC)cc3OC)c(=O)c3ccccc23)CC1 | x | n | n | u | 3.8µM | u
Cc1ccc(C(C)C)c(OCC(=O)Nc2ccc(N3CCOCC3)cc2N2CCOCC2)c1 | x | n | n | 18.3µM | n | n
O=c1c(-c2ccc(F)cc2)coc2cc(O)ccc12 | n | 3.5µM | 3.2µM | u | 13µM | u
CCCOc1ccc(C(=O)Nc2cccnc2)cc1 | x | u | 2.8µM | u | 11µM | 10µM
Cc1nc(C(=O)Nc2ccccc2)sc1C(=O)Nc1ccccc1 | x | 3.5µM | 3.5µM | u | 13µM | n
CCn1c(=O)cc(SCC(=O)NCc2ccc(F)cc2Cl)c2ccccc21 | n | x | x | x | n | x
O=C(O)CSCC(=O)Nc1ccc(-c2nc3ccccc3s2)cc1 | x | u | n | u | 3µM | u
CC(C)(SCc1ccccc1)[C@H](N)C(=O)O | n[9.22 µM] | x | x | x | x | x
CC1=NN(c2ccccc2)C(=O)/C1=C\c1cc(C)n(-c2ccccc2)c1C | n | n | n | u | 0.536µM | u
CCOc1ccc(/C=N/NC(=O)c2csc(C)c2C)c(OCC)c1 | n | n | n | n | n | n
Cc1cccc(Cn2c(CN3CCC(C(=O)NCCc4ccccc4)CC3)cc3ccccc32)c1 | x | x | x | x | n | x
CC(C)CCn1c(Oc2ccccc2F)nc2c1c(=O)n(C)c(=O)n2C | x | x | x | x | n | x
O=C(Nc1ccc2oc(-c3ccccc3)nc2c1)c1cccnc1 | n | u | u | u | u | n
COc1cccc(NC(=O)c2ccc3c(c2)OCO3)c1 | x | 0.45µM | 0.5µM | u | 2.7µM | 6.5µM
COc1ccc(C(=O)Nc2cccc(OC(=O)c3ccco3)c2)cc1 | x | u | u | u | 13µM | 4.6µM
O=C(O)c1ccccc1SCc1csc(-c2ccccc2)n1 | x | u | n | u | u | u
O=C(c1cc2ccccc2oc1=O)N(Cc1ccc(F)cc1)C1CCS(=O)(=O)C1 (stereo not drawn) | x | 3.2µM | u | u | 19µM | u
Oc1ccccc1/C=N/NC1=NCCCCC1 | 13µM | 2.2µM | 1.4µM | u | 13µM | u
SMILES | SMN2 splice enh | Rab9 promoter act | NPC1 prom act | ELG1 repair inh | FLuc modulator | ELG1 genotox
O=C(CSc1ncccc1-c1nc2ccccc2[nH]1)N1CCc2ccccc21 | n | 2.8µM | u | u | 7.6µM | u
O=C(/C=C/c1ccc(F)cc1)N1CCc2ccccc2C1 | x | 2.51µM | u | u | 10.7µM | n
O=C(Cc1cc(=O)[nH][nH]1)N/N=C/c1ccccc1Cl | n | n | n | n | n | n
COc1ccc(/C=C/c2nc(C#N)c(N3CCC(C(N)=O)CC3)o2)cc1OC | u | x | x | x | n | x
COc1ccc(OC)c(Nc2ncnc3c2cnn3-c2cccc(C)c2)c1 | u | n | n | u | n | n
N#Cc1ccc(CSc2ccccn2)c(Cl)c1 | x | n | n | u | n | n
CCCC1CCC(C2=N/C(=C\c3ccc(OC)c(OC)c3)C(=O)O2)CC1 (stereo not drawn) | n | n | n | n | n | n
Cc1ccc(-c2nnc(SCC(=O)NCc3ccccc3)o2)cc1 | n | x | x | x | n | x
COc1cc(NC(=O)COCc2cc(-c3ccc(F)cc3)on2)cc(OC)c1OC | n | x | x | x | n | x
C[N+](C)(C)c1nc(N)nc2c1ncn2[C@H]1O[C@@H](CO)[C@@H](O)[C@H]1O | n[9.22 µM] | x | x | x | x | x
O=C(O)Cn1c(COc2ccc(Cl)cc2)nc2ccccc21 | x | n | n | n | 11µM | n
CC(=O)c1ccc(NC(=O)CCc2c(C)nn(-c3ccc4nncn4n3)c2C)cc1 | x | x | x | x | n | x
Cc1cc(NC(=O)C2CCN(S(=O)(=O)c3cccc4nsnc34)CC2)ccc1Br | n | x | x | x | n | x
CC(=O)n1cc(/C=N/NC(=O)c2cccc(O)c2)c2ccccc21 | x | n | n | u | 9.5µM | n
COCCCNC(=O)c1ccc(Cn2c(=O)c3cccn3c3cccnc32)cc1 | x | x | x | x | n | x
Cc1cc(=O)oc2cc(OC(=O)c3ccccc3)ccc12 | n | n | n | n | 5.4µM | n
O=C(c1cc(-c2ccc(Cl)c(Cl)c2)on1)N1CCOCC1 | x | 2.8µM | 1.4µM | u | 3µM | u
OCCOCCNc1ncnc2c1cnn2-c1ccc(Cl)cc1 | n | 0.89µM | 1.1µM | n | 9.5µM | n
CCc1ccc(C(=O)/C=C/Nc2ccc(S(=O)(=O)Nc3onc(C)c3C)cc2)cc1 | n | u | n | u | 11µM | n
FC(F)(F)c1nc2cc3nc4ccccc4[nH]c3cc2n1 | x | u | u | u | 24µM | n
Cc1ccc(NC(=O)c2c(C)oc3ccc(O)c(CN4CCN(Cc5ccccc5)CC4)c23)cc1 | n | x | x | x | n | x
Cc1[nH]c2ccccc2c1-c1csc(N)n1 | x | n | n | n | n | n
CCCN(c1ccccc1F)S(=O)(=O)c1ccc2c(c1)C(C)(C)C(=O)N2C | x | x | x | x | n | x
COc1ccc2ccccc2c1CN1CCN(C(=O)c2ccccc2)CC1 | n | n | n | 18µM | n | n
O=C(Nc1nnc(-c2ccccc2Cl)o1)c1ccco1 | u | n | n | u | 6µM | u
SMILES | SMN2 splice enh | Rab9 promoter act | NPC1 prom act | ELG1 repair inh | FLuc modulator | ELG1 genotox
O=c1cc(-c2ccc(Cl)cc2)[nH]c2ccccc12 | x | n | n | n | n | n
Cc1ccc(Nc2nc(-c3cccnc3)cs2)cc1Cl | x | u | n | u | 4.8µM | 21µM
CCCCNC(=O)C(CC)Sc1nc2ccccc2c(=O)n1Cc1ccco1 (stereo not drawn) | x | x | x | x | n | x
Cc1cccc(NC(=O)c2ccccc2NC(=O)CCC(=O)O)c1 | n | n | n | n | n | n
CCCN1CCCc2cc(CN(CCCN3CCOCC3)C(=O)Nc3ccc(Cl)c(Cl)c3)ccc21 | x | x | x | x | n | x
CCCc1cc(-c2[nH]ncc2-c2ccc3c(c2)OCCCO3)c(O)cc1O | n | n | u | 21µM | n | n
